MARV entry inh – inhibitors of Marburg virus binding or cell entry | Marburg virus pseudotyped entry inhibition, cell reporter | Potency, µM (highest dose often 37.8 µM), for inactives: top-dose activity change, negative = inhibition, usual class: inhibitors | 300,000 tested, 1.8% active | AID 540276; calls by dose curve; tested in HEK293 cells; note: potency is the fitted concentration of half-maximal effect; % is set by controls: 0 for no effect and ±100 for the full control effect
SARS PLpro yeast – inhibitors of SARS-CoV papain-like protease in yeast; S. cerevisiae expressing SARS-CoV PLpro, growth rescue; Potency, µM (top dose mostly 32.9 µM), without a hit: at the highest dose activity, positive = growth rescue, usual class: activators; 330,000 tested, 0.19% active; AID 485353; calls by dose curve; note: potency is the fitted concentration of half-maximal effect; 0% is about no effect; nearly all actives have a fitted effect of over 55% in size
HCMV antiviral – human cytomegalovirus inhibition | HFF cells, HCMV-luciferase reporter, 72 h; stronger effect = lower value | activity change, negative = inhibition, % at 57.5 µM | 410,000 tested, 4.5% active | AID 1259415; in the data active = activity change below about -60%; inconclusive = no clear call, values can overlap the other calls; inactive = above about -39%; note: % is set by controls: 0 for no effect and ±100 for the full control effect
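Screen run at 2 compound doses on HFFs infected with reporter HCMV, MOI 1 PFU/cell. Luciferase activity from cell lysates at 72 h post infection gave inhibition relative to buffer-only and Salinomycin wells.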
Lassa entry inh – Lassa virus entry inhibition | AID 540256 | 300,000 tested, 1.2% active | Potency, µM (top dose mostly 37.9 µM), inactives show at the highest dose activity change, negative = inhibition, most hits filed as inhibitors | Lassa virus pseudotype entry inhibition, cell reporter; calls by dose curve; tested in HEK293 cells; note: potency is the fitted concentration of half-maximal effect; % is set by controls: 0 for no effect and ±100 for the full control effect; nearly all actives have a fitted effect of over 50% in size
HCV inhibitor – blocks hepatitis C virus; 340,000 tested, 3.4% active; Huh7.5.1 HCVcc-Cre infection, luciferase reporter, 44 h; Potency, µM (doses to about 41.8 µM), for inactives: top-dose activity change, negative = inhibition, hits mostly inhibitors; AID 651820; active = well fitted inhibition curve with a large enough effect; inconclusive = small, poorly fitted or top-dose-only effect, or another doubt; inactive = no such curve, though single readings can be large or run the other way; note: potency is the fitted concentration of half-maximal effect; % is set by controls: 0 for no effect and ±100 for the full control effect
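Infectious HCVcc-Cre (~0.5 moi) was added to cells just after compound, with cells seeded 4 h earlier at 1,000 per well. Luciferase activity after 44 h culture reported infection; substrate was incubated 15 min at room temperature before reading.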
FMDV inh – blocks foot and mouth disease virus; 410,000 tested, 1.2% active; Potency, µM (titrated, usually from 57.9 µM), for inactives: at the top dose activity change, negative = inhibition, most hits filed as inhibitors; FMDV antiviral cell-based qHTS; calls by dose curve; tested in HEK293T cells; note: read-out not given here; potency is the fitted concentration of half-maximal effect; % is set by controls: 0 for no effect and ±100 for the full control effect; nearly all actives have a fitted effect of over 45% in size
An asterisk follows results filed as active; [ ] = remark or other dose. In the library only some 8% were active in any assay of this set; here they are far more common.

How did CN(C)c1ccc(C(C(=O)NCc2ccccc2)N(Cc2ccco2)C(=O)c2snc(C(N)=O)c2N)cc1 (stereo unspecified) do in these assays?
MARV entry inh: inconclusive; SARS PLpro yeast: -2%; HCMV antiviral: -76*; Lassa entry inh: inconclusive; HCV inhibitor: 13µM*; FMDV inh: -10%

Results for Cc1ccc(NC(=O)Cc2ccc(-n3c(C)nc4cccnc43)cc2)c(Cl)c1 ?
HCMV antiviral: active; Lassa entry inh: 7%[46.1 µM]; FMDV inh: 16µM*

What do the screens show for `O=C(C1CCCCC1)N1CCN(c2nc(-c3ccc(F)cc3)cs2)CC1`?
MARV entry inh: -10%[46.1 µM]; SARS PLpro yeast: -7%; HCMV antiviral: -60*; Lassa entry inh: -3%; HCV inhibitor: inconclusive; FMDV inh: inconclusive

What do the screens show for `COc1cccc(Cn2cccc(NC(=O)Nc3ccccc3C)c2=O)c1`?
SARS PLpro yeast: -1%; HCMV antiviral: -17; HCV inhibitor: 10µM*; FMDV inh: inconclusive

How did CCCNC(=O)c1cc2nc(-c3ccc(Br)cc3)cc(C(F)(F)F)n2n1 do in these assays?
MARV entry inh: 4%[46.1 µM]; HCMV antiviral: -13; Lassa entry inh: 2%[46.1 µM]; FMDV inh: -20%

Results for O=C(CCN1C(=O)C2CC=CCC2C1=O)Nc1cccc(Cl)c1 (stereo unspecified) ?
MARV entry inh: 10%; SARS PLpro yeast: -4%; HCMV antiviral: inconclusive; Lassa entry inh: -30%; FMDV inh: 4%

How did CN(C)c1cccc(NC(=O)C2Cc3c(-c4ccccc4Oc4ccccc4)ccnc3O2)c1 (stereo unspecified) do in these assays?
HCMV antiviral: -83*; FMDV inh: -35%

Results for CCOC(=O)c1nn(-c2cccc(Cl)c2)c2nc(Nc3ccccc3)cc(=O)n12 ?
MARV entry inh: 22%; SARS PLpro yeast: 5%; HCMV antiviral: -18; Lassa entry inh: 2%; HCV inhibitor: -20%; FMDV inh: 0%

What do the screens show for `Cc1cc(C)n(S(=O)(=O)c2ccccc2)n1`?
MARV entry inh: 2%[46.1 µM]; SARS PLpro yeast: -3%; HCMV antiviral: -2; Lassa entry inh: -5%; HCV inhibitor: -12%; FMDV inh: 3%

Results for O=C(CCC(=O)c1cccs1)NCC(=O)Nc1ccc(F)c(F)c1F ?
MARV entry inh: 9%; SARS PLpro yeast: inconclusive; HCMV antiviral: 2; Lassa entry inh: -3%; HCV inhibitor: inconclusive; FMDV inh: -20%

How did O=C(c1ccc(S(=O)(=O)c2cccc(Cl)c2)c([N+](=O)[O-])c1)N1CCN(c2ccccn2)CC1 do in these assays?
MARV entry inh: 7.1µM*; SARS PLpro yeast: -4%; HCMV antiviral: -78*; Lassa entry inh: inconclusive; HCV inhibitor: inconclusive; FMDV inh: 16µM*

What do the screens show for `Cc1ccc(NS(=O)(=O)c2ccc(N3CCN(c4ccc(O)cc4)CC3)c([N+](=O)[O-])c2)c(C)c1`?
MARV entry inh: 2.8µM*; SARS PLpro yeast: -64%; HCMV antiviral: -64*; Lassa entry inh: -63%; HCV inhibitor: inconclusive; FMDV inh: 28µM*

Results for CN(C)CCOC1c2ccccc2CCc2ccc3ccccc3c21 (stereo unspecified) ?
MARV entry inh: 5µM*; HCMV antiviral: inconclusive; Lassa entry inh: inconclusive; HCV inhibitor: inconclusive; FMDV inh: inconclusive

What do the screens show for `CC(=O)Nc1ccc(S(=O)(=O)N2CCN(CC(O)COc3ccc4ccccc4c3)CC2)cc1` (stereo unspecified)?
MARV entry inh: 6%; SARS PLpro yeast: -2%; HCMV antiviral: -87*; Lassa entry inh: -26%[14.3 µM]; HCV inhibitor: -5%; FMDV inh: -94%

Results for COCCNC(=O)/C(C#N)=C/c1cc(C)n(-c2ccc(C)cc2)c1C ?
MARV entry inh: inconclusive; SARS PLpro yeast: 0%; HCMV antiviral: 16; Lassa entry inh: inconclusive; HCV inhibitor: 10µM*; FMDV inh: 13%

How did CCc1cccc2c(C(=O)COC(=O)c3ccccc3)c[nH]c12 do in these assays?
MARV entry inh: 5%; SARS PLpro yeast: 7%; HCMV antiviral: -9; Lassa entry inh: -4%; HCV inhibitor: inconclusive; FMDV inh: 38%

How did Cc1ccc(CNC(=O)CCCc2c[nH]c3ccccc23)cc1 do in these assays?
MARV entry inh: 11%[46.1 µM]; SARS PLpro yeast: -3%; HCMV antiviral: -14; Lassa entry inh: -25%[46.1 µM]; HCV inhibitor: -13%; FMDV inh: 19%

What do the screens show for `CC1(c2nnc(-c3cccc(Cl)c3)o2)CC(c2ccc(OC(F)(F)F)cc2)=NO1` (stereo unspecified)?
SARS PLpro yeast: -2%; HCMV antiviral: 9; HCV inhibitor: 17%; FMDV inh: -16%

High-throughput results from PubChem.
